Data taken from PubChem BioAssay AID651789 (National Center for Advancing Translational Sciences (NCATS), 2012).
Records with an inconclusive call do not appear. Active and inactive are the calls of the source. Calls follow the shape of the dose curve; as a rule, active = well fitted inhibition curve with a large enough effect; inconclusive = small, poorly fitted or top-dose-only effect; inactive = no such curve, though single readings can be large or run the other way.

Test: Acumen qHTS Assay for Inhibitors of the mTORC1 Signaling Pathway in WT MEF Cells: Hit Validation; also: nearly all actives have a fitted effect of over 60% in size
Conditions: Acumen imaging; series mostly up to 37.3 µM
Summary of the method: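 Read-out is immunofluorescent phospho-rpS6 (Ser235/236) normalised to PI-stained cell number, reported as % active cells using a 7.5 nM rapamycin threshold. Cells: WT or Tsc2-/-, p53-/- MEFs, compound-exposed 24 h at 37C; PI count also tracks viability.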
Potency is read from the fitted curve at half-maximal effect.

Potency, inactive:
CCOc1ccccc1NC(=O)c1cn(C2CCCC2)c(=O)c2c1c1ccccc1n2C
Cc1ccc(Nc2nnc(-c3ccc(C)c(S(=O)(=O)N4CCOCC4)c3)c3ccccc23)c(C)c1
CCCCN(CC)CCNC(=O)C1CCN(c2nnc(C)c3c(C)n(-c4ccc(C)cc4)nc23)CC1
COc1cc(NC(=O)Cn2nc(C(F)(F)F)c3c2CCCC3)c(OC)cc1Cl
Cc1ccc(NC(=O)CSc2nc(=O)cc(N)n2CCc2ccccc2)cc1
COc1ccc(/C=C/C(=O)Nc2ccc3nc(N4CCC(C)CC4)cc(C)c3c2)cc1OC
CCNS(=O)(=O)c1cc(-c2nnc(Nc3cccc(C(F)(F)F)c3)c3ccccc23)ccc1C
COc1ccccc1C(=O)Nc1ccc2nc(N3CCC(C)CC3)cc(C)c2c1
COc1ccc(-c2n[nH]c3c2C(c2ccc(O)cc2)N(c2ccc(Br)cc2)C3=O)cc1 (stereo not given)
COc1ccc(C2CC(=O)c3c([nH]c(C(=O)OC4CCCCCC4)c3C)C2)cc1OC (stereo not given)
CCc1ccc(NC(=O)Cn2nc(C(F)(F)F)c3c2CCCC3)cc1
CCCCOC(=O)c1ccc(NC(=O)c2ccc3c(c2)CCN3S(=O)(=O)c2ccccc2)cc1
CCCSc1oc(-c2ccco2)nc1S(=O)(=O)c1ccc(Br)cc1
Cc1ccc(NC(=O)Nc2cccs2)c(C)c1
O=C(CC1(O)C(=O)N(CCc2ccccc2)c2ccc(Br)cc21)c1ccccc1O (stereo not given)
Cc1cccc(C(=O)Nc2c(C(=O)NCc3ccc(Cl)cc3)sc3nc(C)cc(C)c23)c1
Cc1cccc(N(CC(=O)NCCSc2ccc(Cl)cc2)S(=O)(=O)c2ccccc2)c1C
CC(C)CCNc1nc(Nc2ccccc2)c2cnn(C)c2n1
Cn1nnnc1SCCCNCc1cc(Cl)ccc1OCc1ccc(F)cc1
COc1cc(-c2ccno2)ccc1S(=O)(=O)N1CCN(c2cc(C)ccc2C)CC1
CCN1CCC(N(Cc2ccc(F)cc2)C(=O)Nc2ccc(C)c(F)c2)CC1
COc1cccc(-n2c(-c3ccco3)nc3c(cnn3-c3ccc(C)cc3)c2=O)c1
COc1ccc(-c2[nH]nc3nc(-c4cc(OC)c(OC)c(OC)c4)cc(C(=O)O)c23)cc1
O=C(NCc1ccccc1Cl)C(=O)NCC(c1cccs1)S(=O)(=O)c1cccs1 (stereo not given)
Cc1nnc(C(=O)NC(C)(C)c2nc(C(=O)NCc3ccc(F)cc3)c(O)c(=O)n2C)o1
CCOC(=O)c1c(NC(=O)c2ccc(S(=O)(=O)N(C)C)cc2)sc2c1CCN(C)C2
COc1ccc(CCN(C)CCCC(C#N)(c2ccc(OC)c(OC)c2)C(C)C)cc1OC (stereo not given)
Cc1ccc(C(=O)c2cn(CC(=O)NCc3ccccc3Cl)c3nc(C)ccc3c2=O)cc1
Cc1ccc(S(=O)(=O)Nc2ccc3c(c2)c(C(=O)OC(C)C)c(C)n3S(=O)(=O)c2ccc(C)cc2)cc1
Cc1ccc(C(=O)CC2(O)C(=O)N(Cc3ccccc3)c3ccc(Br)cc32)cc1 (stereo not given)
COc1ccc(OCC(O)Cn2c(=N)n(CCN3CCCCC3)c3ccccc32)cc1 (stereo not given)

Potency, active:
CCS(=O)(=O)c1oc(-c2ccc(F)cc2)nc1S(=O)(=O)c1ccc(Br)cc1 4.65 µM
COc1cc(C2CC(=O)Nc3cc4c(cc32)OCCO4)cc(Br)c1OC (stereo not given) 0.0521 µM
CCOC(=O)c1c(NC(=O)c2ccc(S(=O)(=O)N(CCOC)CCOC)cc2)sc2c1CC(C)(C)NC2(C)C 3.29 µM
CCS(=O)(=O)c1ncc(Cl)c(C(=O)N2CCN(c3ccc(OC)cc3)CC2)n1 10.4 µM
CCC1=Nc2cc(C(=O)NC3CCCC3)ccc2Sc2ccc(Cl)cc21 2.07 µM
CC(=O)Nc1cccc(NC(=O)C(=O)NCCc2sc(-c3ccccc3)nc2C)c1 7.36 µM
CCCS(=O)(=O)c1ncc(Cl)c(C(=O)N2CCN(c3ccc(OC)cc3)CC2)n1 2.93 µM
Cc1cccc(N2CCN(c3ncnc4c3nc3n4CCCCC3)CC2C)c1 (stereo not given) 11.7 µM
CCOC(=O)Cn1c(=O)c2c(nc(N3CCOCC3)n2Cc2ccccc2)n(C)c1=O 4.14 µM
